In PubChem BioAssay AID1021 (Emory University Molecular Libraries Screening Center, 2008):
The campaign covered roughly 220,000 compounds. About 2,100 (0.95%) were called active. The sample holds actives, similar compounds and a random draw of the others, so the mix is not that of the screen.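 The calls were made as follows: active = compounds that cut the binding signal by more than half at the single screening dose; inactive = the rest.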

Target: Induced myeloid leukemia cell differentiation protein Mcl-1 (Homo sapiens) (UniProt Q07820)
Sequence (Q07820 whole entry, looked up): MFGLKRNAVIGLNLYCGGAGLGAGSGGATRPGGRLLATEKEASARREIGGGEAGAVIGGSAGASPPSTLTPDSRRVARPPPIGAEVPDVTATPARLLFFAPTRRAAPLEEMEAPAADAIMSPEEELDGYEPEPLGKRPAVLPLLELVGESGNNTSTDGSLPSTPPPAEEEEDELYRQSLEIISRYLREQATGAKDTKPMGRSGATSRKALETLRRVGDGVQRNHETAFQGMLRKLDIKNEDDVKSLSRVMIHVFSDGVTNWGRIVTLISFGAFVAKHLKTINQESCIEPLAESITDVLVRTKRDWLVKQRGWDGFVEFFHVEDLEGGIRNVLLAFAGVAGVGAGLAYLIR
Assay: Mcl-1/Bid binding inhibitors, primary screen, biochemical, TR-FRET, 1536-well (AID 1021);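 also: His-tagged Mcl-1 with europium anti-His antibody binding Bid BH3 peptide; 0% = Mcl-1 plus peptide wells and 100% = peptide-only wells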
Conditions: TR-FRET Mcl-1/Bid-Dy647 peptide binding, at 21.7 µM, hits give high values

Structure (SMILES)	inhibition
CN1CCN(Cc2ccccc2C(F)(F)F)CC1	-13% (inactive)
O=C(O)COc1ccccc1/C=C1\C(=O)NC(=O)N(CCC2=CCCCC2)C1=O	2.6% (inactive)
O=C1NC(=O)N(c2ccc(F)cc2)C(=O)/C1=C/c1ccc2c(c1)CCCN2Cc1ccccc1	74.2% (active)
CN1CCN(Cc2ccc(OC(F)(F)F)cc2)CC1	56.4% (active)
O=C(Cc1ccccc1[N+](=O)[O-])N1CCN(Cc2ccc3c(c2)OCO3)CC1	-23.7% (inactive)
CCOc1ccc(CN(CCCl)CCCl)cc1C(=O)OC	63.2% (active)
Cc1cccc(N2C(=O)NC(=O)/C(=C\c3cnn(-c4ccccc4)c3)C2=O)c1	-15.1% (inactive)
CC1=C2C(=O)C3C(CC=C4CC(OC5OC(O)C(O)C(O)C5CO)CCC43C)C2CCC12OC1CC(C)CNC1C2C (stereo not given)	-4.26% (inactive)
O=C1NC(=O)N(c2ccccc2)C(=O)/C1=C/c1ccc([N+](=O)[O-])s1	-21.7% (inactive)
COc1ccc(-n2c(O)c(C(C)=Nc3ccc4c(c3)CCC4)c(=O)[nH]c2=O)cc1	-2.41% (inactive)
COc1ccccc1CN1CCN(C(=O)Cc2ccccc2)CC1	68% (active)
CC(=O)Cc1ccc(OC(C)C)cc1	29.9% (inactive)
CCc1nnc(NS(=O)(=O)c2ccc(N=Cc3c(O)n(-c4ccccc4)c(=O)[nH]c3=O)cc2)s1	-3.62% (inactive)
CCOP(=O)(OCC)C(NC(=O)NC)C(N)=O (stereo not given)	-3.96% (inactive)
O=C(c1cc2nc(-c3ccccc3)cc(-c3ccccc3)n2n1)N1CCC2(CC1)OCCO2	12.9% (inactive)
O=c1c2ccccc2nc(/C=C/c2ccco2)n1-c1ccccc1O	-66% (inactive)
O=C(Cc1ccccc1)N1CCN(C2CCCCCC2)CC1	17% (inactive)
CC1CCCCN1Cc1cccnc1 (stereo not given)	49.3% (inactive)
CNC(=O)O/N=C(\N)Cc1csc2ccc(Cl)cc12	-11.9% (inactive)
COc1ccc(C(=O)C2CCCN(Cc3ccc(C)s3)C2)cc1OC (stereo not given)	-15% (inactive)
